Screening results from PubChem.
NR0B1 inh – inhibitors of human orphan nuclear receptor DAX1 (NR0B1); inhibition, % at 6.75 µM; AID 504766; actives 0.99% (n = 340,000); HEK293 Gal4-DAX1 luciferase reporter, luminescence;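 active means inhibition above the mean over all tested compounds plus 3 SD, cut at about 4.2% in these data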;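 further: inhibition shows as a rise in luminescence from relieved DAX1 repression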
HSF-1 act – increases HSF-1 driven luciferase reporter signal; AID 504408; NIH3T3-HGL HSF-1 luciferase reporter, MG132, 8 h; 100% = twice DMSO control signal; activation, % at 9 µM; actives 1.7% (n = 300,000);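 active means mean replicate activation of at least 50% with a set share of replicates each reaching 50%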
GAA850 FXN act – activators of GAA850 frataxin (FXN) promoter. actives 0.56% (n = 360,000). HEK293 lucGAA850 FXN promoter luciferase reporter, 24 h; percent of 10 µM SAHA response. activation, % at 6 µM;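 active means activation above the average of all compounds screened plus 3 SD, cutoff fixed separately per campaign, cut at about 7.5% in these data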
HSF1 inh – HSF1 inhibition | NIH3T3-HGL HSE-luciferase, MG132-induced, luminescence 8 h; active compounds read low | activity change, negative = inhibition, % at 7.5 µM (by protocol) | actives 0.77% (n = 300,000);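 active means more than half of replicate wells show activity change below -50%, luminescence cut by over half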;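 further: luciferase reports HSF-1 transcriptional activity via heat shock element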
HSP90 inh – inhibitors of HSP90 luciferase refolding in rabbit reticulocyte lysate; luciferase refolding luminescence, 3 h; inhibition, % at 5.6 µM; AID 1789; actives 0.91% (n = 290,000);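 active means inhibition above the screen-wide mean plus 3 SD, computed separately per campaign, cut at about 16% in these data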;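 further: inhibitors lower the luminescence because luciferase stays unfolded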
AHR act – activators of human aryl hydrocarbon receptor | P35869 | AHR-responsive luciferase reporter cells, luminescence | activation, % at 5 µM | actives 2.5% (n = 320,000) | AID 2796; in the data active means activation above about 47%
Target sequence (P35869 whole entry, looked up): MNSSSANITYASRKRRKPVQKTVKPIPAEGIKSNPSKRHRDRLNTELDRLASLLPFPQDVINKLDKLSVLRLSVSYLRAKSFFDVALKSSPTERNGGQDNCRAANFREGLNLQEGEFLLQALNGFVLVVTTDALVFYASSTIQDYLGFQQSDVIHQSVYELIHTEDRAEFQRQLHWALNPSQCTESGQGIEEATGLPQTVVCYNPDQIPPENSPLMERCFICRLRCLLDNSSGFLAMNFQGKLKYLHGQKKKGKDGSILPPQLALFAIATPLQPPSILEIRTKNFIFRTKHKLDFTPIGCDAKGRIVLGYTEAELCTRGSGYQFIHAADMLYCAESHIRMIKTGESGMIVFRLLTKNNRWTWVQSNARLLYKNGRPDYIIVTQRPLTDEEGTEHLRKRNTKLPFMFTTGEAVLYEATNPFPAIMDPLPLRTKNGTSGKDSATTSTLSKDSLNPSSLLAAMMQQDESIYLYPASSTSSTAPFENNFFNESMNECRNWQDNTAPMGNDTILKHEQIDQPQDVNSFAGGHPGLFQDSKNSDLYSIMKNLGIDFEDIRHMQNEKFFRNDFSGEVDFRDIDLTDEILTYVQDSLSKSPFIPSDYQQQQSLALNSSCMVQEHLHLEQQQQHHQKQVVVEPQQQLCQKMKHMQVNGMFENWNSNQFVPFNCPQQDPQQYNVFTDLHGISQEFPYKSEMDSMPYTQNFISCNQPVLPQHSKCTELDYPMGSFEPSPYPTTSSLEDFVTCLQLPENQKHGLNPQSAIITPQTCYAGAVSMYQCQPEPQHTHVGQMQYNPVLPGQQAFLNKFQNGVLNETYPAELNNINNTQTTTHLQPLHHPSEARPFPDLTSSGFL
GAA30 FXN cntr – GAA30 FXN promoter activation counter-screen. shares compounds with GAA850 FXN act. HEK293 lucGAA30 FXN promoter luciferase, 24 h; DMSO = 0%, 5 µM ipriflavone = 100%. activation, % at 6 µM. actives 66% (n = 1,900);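 active means mean activation above the mean of solvent-only control wells plus 3 SD, cut at about 22% in these data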;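 further: counterscreen of GAA850 promoter hits where activity marks nonselective or luminescence artifacts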
FXN GAA850 conf – confirmation of GAA850 frataxin (FXN) promoter activators; shares compounds with GAA850 FXN act; HEK293 lucGAA850 FXN promoter luciferase reporter, 24 h; 100% = activation by SAHA; activation, % at 6 µM; actives 86% (n = 1,900); AID 588351;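 active means mean activation above a set limit taken from the primary screen, cut at about 8% in these data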
Large screens that a line does not name were inactive (follow-up assays come after a bar, where shown). An excerpt weighted towards active compounds, which were near 5.9% of everything screened.

CCN1CCN(c2cc3c(nn2)Oc2ccccc2N3C)CC1	GAA850 FXN act 8.4 | GAA30 FXN cntr 140 | FXN GAA850 conf 42
CCOC1OC2C(CO)OC(n3cnc4c(N)ncnc43)C2O1 (stereo not given)	GAA850 FXN act 11 | GAA30 FXN cntr 28 | FXN GAA850 conf 9.2
COc1ccc(C(=O)OCC(=O)NC2CC2)cc1S(=O)(=O)Nc1ccc(C)cc1	none (no result: HSF-1 act, HSF1 inh, HSP90 inh)
Cc1ccc(CN2CC[C@H]3C=CCc4cccc(c43)C2)cc1	none (no result: HSF-1 act, HSF1 inh, HSP90 inh)
NC(=O)c1c(NC(=O)c2ccccc2)sc2c1CCc1ccccc1-2	HSF-1 act 73.8, GAA850 FXN act 7.7 | GAA30 FXN cntr 94.5 | FXN GAA850 conf 35.4
O=C(NCc1ccc2c(c1)OCO2)c1ccccc1	none
Cc1c(C(=O)OCCOC(C)C)[nH]c2c1C(=O)CC(C)(C)C2	GAA850 FXN act 10.0 | GAA30 FXN cntr 35 | FXN GAA850 conf 13
COc1ccc(OC(F)(F)F)cc1CC1(C)C(=O)Nc2ccc(S(=O)(=O)NC3CCCCC3)cc21 (stereo not given)	GAA850 FXN act 17 (no result: NR0B1 inh, HSF-1 act, HSF1 inh, HSP90 inh, AHR act) | GAA30 FXN cntr inactive | FXN GAA850 conf 14
O=C(N(Cc1ccccc1)c1ccccn1)C12CC3CC(CC(C3)C1)C2	GAA850 FXN act 10.6 | GAA30 FXN cntr 30.7 | FXN GAA850 conf 11.3
OC(COc1ccc2ccccc2c1)Cn1ccnc1 (stereo not given)	none
O=C(CCC1CCCC1)NNC(=O)COc1ccc(Br)cc1	none (no result: HSF-1 act, HSF1 inh, HSP90 inh)
CN(C)S(=O)(=O)c1ccc(N2CCCC2)c(C(=O)NC(c2ccccc2)c2ccccc2)c1	none
CCOC(=O)c1c(CSc2ccccc2)n(C)c2cc(Br)c(O)c(CN(C)C)c12	GAA850 FXN act 19 | GAA30 FXN cntr inactive | FXN GAA850 conf 12
C=CCOc1ccc2c(c1)C(=NO)c1cc(OCC=C)ccc1-2	GAA850 FXN act 8.0 | GAA30 FXN cntr 32 | FXN GAA850 conf 20
COc1ccc(O)c(/C=N/Nc2nc(Nc3ccccc3)nc(-n3nc(C)cc3C)n2)c1	GAA850 FXN act 8.7 | GAA30 FXN cntr inactive | FXN GAA850 conf 16
CCOC(=O)c1c(CSc2ccsc2)n(C)c2cc(Br)c(O)c(CN(C)C)c12	GAA850 FXN act 7.8 | GAA30 FXN cntr inactive | FXN GAA850 conf inactive
COc1cc(/C=N/NC(=O)c2cccc([N+](=O)[O-])c2)ccc1OCc1ccccc1	none
CN(C)CCn1c(=O)n(-c2cccc(Cl)c2)c(=O)c2c3c(sc21)CCCCC3	GAA850 FXN act 13 | GAA30 FXN cntr 22 | FXN GAA850 conf 13
CN(CC(=O)NCCc1ccc(S(N)(=O)=O)cc1)CC(=O)Nc1ccc(Cl)c(C(F)(F)F)c1	none (no result: HSF-1 act, HSF1 inh, HSP90 inh, AHR act)
COC(=O)[C@]12C(=O)C(C)=C(O)[C@@]1(C)C(C)=CC1[C@@]34CC[C@@H](OC(C)=O)C(C)(C)C3C(C[C@]12C)OC4=O (stereo not given in full)	GAA850 FXN act 8.8 (no result: HSP90 inh) | GAA30 FXN cntr inactive | FXN GAA850 conf inactive
N#C/C(=C\c1ccc(N2CCOCC2)o1)c1ccccc1	GAA850 FXN act 12 | GAA30 FXN cntr 139 | FXN GAA850 conf 45
COc1ccc(C(=O)NCCN(C)C)c2nc3ccccc3cc12	GAA850 FXN act 10 (no result: HSF-1 act, HSF1 inh, HSP90 inh, AHR act) | GAA30 FXN cntr inactive | FXN GAA850 conf 71
CSc1ccccc1NC(=O)C(C)N(C)CC(=O)N1CCN(Cc2ccccc2)CC1 (stereo not given)	none (no result: HSF-1 act, HSF1 inh, HSP90 inh, AHR act)
CCOC(=O)N/N=C/c1c(C)nn(-c2ccccc2Cl)c1Cl	GAA850 FXN act 8.2 | GAA30 FXN cntr 93 | FXN GAA850 conf 34
CCNc1c(NC(=O)c2cccs2)c(=O)oc2ccccc12	none
CCOC(=O)c1sc(-c2ccc(Br)cc2)cc1N	GAA850 FXN act 15.9 | GAA30 FXN cntr 116.6 | FXN GAA850 conf 42.8
Fc1ccc(-n2cc(-c3ccccc3)c3c(=S)nc[nH]c32)cc1	GAA850 FXN act 8.5 | GAA30 FXN cntr inactive | FXN GAA850 conf 14
CC(C)CNC(=O)c1nn(Cc2ccccc2)c(=O)c2ccccc12	none
CCc1ccc(NC(=O)CSc2nc(=O)n(CCN(C)C)c3c2CCCC3)cc1	none (no result: HSP90 inh)
Fc1cccc(-n2cc(-c3ccccc3)c3c(=S)nc[nH]c32)c1	GAA850 FXN act 7.9 | GAA30 FXN cntr inactive | FXN GAA850 conf 19
CN(Cc1ccc(Cl)cc1Cl)C(=O)CCNC(=O)c1ccco1	none (no result: HSF-1 act, HSF1 inh, HSP90 inh)
CCCc1cc(C(=O)Nc2cccc(C(C)=O)c2)no1	GAA850 FXN act 25 | GAA30 FXN cntr 76 | FXN GAA850 conf 23
COc1ccc(S(=O)(=O)Nc2ccccc2OC)cc1C	GAA850 FXN act 8.9 | GAA30 FXN cntr inactive | FXN GAA850 conf inactive
Cc1ccc2oc(-c3ccc(C)c(NC(=S)NC(=O)c4cccs4)c3)nc2c1	NR0B1 inh 4.7, GAA850 FXN act 8.6 | GAA30 FXN cntr 96 | FXN GAA850 conf 19
c1cc(Nc2ncnc3sc4c(c23)CCC4)ccn1	none
COc1ccc(OCc2nc(N)nc(Nc3ccc(C)cc3)n2)cc1	GAA850 FXN act 8.8, AHR act 64.8 | GAA30 FXN cntr 67.3 | FXN GAA850 conf 25.0
COc1ccc(N2C(=O)C3C(C2=O)C(C(=O)c2ccc(Cl)cc2)N2CCCC32)cc1 (stereo not given)	GAA850 FXN act 8.4 | GAA30 FXN cntr inactive | FXN GAA850 conf inactive
COc1ccc(CN2C(=O)CS/C2=N/N=C/c2ccccc2)cc1	none (no result: NR0B1 inh)
O=C1C(=O)c2ccccc2C(O)=C1c1ccccc1F	none
O=C(Nc1cccc(NC(=O)c2ccc(Cl)cc2)n1)c1ccc(Cl)cc1	none
Cc1ccc(NC(=O)Cc2noc3ccccc23)cc1	none
c1ccc2c(c1)C1=NCCN1c1ccccc1-2	GAA850 FXN act 33 (no result: HSF-1 act, HSF1 inh, HSP90 inh, AHR act) | GAA30 FXN cntr inactive | FXN GAA850 conf 150
CC(C)CNC(=O)C(=O)NCC1OCCCN1S(=O)(=O)c1ccc2c(c1)OCCO2 (stereo not given)	none
O=C1NCCN1Cc1ccccc1	GAA850 FXN act 8.6 | GAA30 FXN cntr inactive | FXN GAA850 conf inactive
Oc1cc(NCc2cccnc2)ccc1-c1nc2ccccc2o1	HSF-1 act 59, GAA850 FXN act 11 | GAA30 FXN cntr 81 | FXN GAA850 conf 44
CN(/N=C/c1ccncc1)c1cnc2ccccc2n1	GAA850 FXN act 9.6 | GAA30 FXN cntr 104.8 | FXN GAA850 conf 29.2
O=C(Nc1ccccc1[N+](=O)[O-])C1=C(O)CCn2c1nc1ccccc12	GAA850 FXN act 9.2 | GAA30 FXN cntr inactive | FXN GAA850 conf 16
CC1(C)CC(=O)C(c2ccccc2)(c2ccccc2)C(=O)C1	none (no result: HSF-1 act, HSF1 inh, HSP90 inh, AHR act)
COc1ccc(NC(=S)N2CCC(C(=O)c3ccc(F)cc3)CC2)cc1	none (no result: HSF-1 act, HSF1 inh, HSP90 inh, AHR act)
CCC(=O)N1CCN(c2cc(C)ccc2C)CC1	none
